Source: the supplement of paper PMC7156485
± gives the standard deviation of the averaged measurements.

Assays:
Conditions in all cases: concentration: 10 µM; 24 h
HCC1569 [1] = assay: cell number relative to DMSO (% of DMSO); higher = more cells (less growth inhibition / toxicity)
Summary of the method: (§1)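 Cell number or H1.0 nuclear intensity appears as percent of the plate control, based on the median of replicates. Measurements came from HCC1569 and TDF cells exposed in triplicate to compounds at 10 µM for 24 h at 37 °C, then imaged in six fields per well at ×10. Positional effects were smoothed out of HCC1569 values.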

TDF [2] = assay: as above
Summary of the method: as §1

TDF [3] = assay: H1.0 immunofluorescence intensity relative to DMSO (% of DMSO); higher = stronger H1.0 induction, active = 120 or more
Summary of the method: as §1

HCC1569 [4] = assay: H1.0 immunofluorescence intensity relative to DMSO (% of DMSO); higher = stronger H1.0 induction, active = 140 or more
Summary of the method: as §1
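Throughout, for H1.0 immunofluorescence intensity relative to DMSO: TDF is a line of transformed human dermal fibroblasts of mesenchymal origin.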
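Throughout, for cell number relative to DMSO: TDF denotes transformed human dermal fibroblasts of mesenchymal origin.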

| SMILES | cell number (HCC1569 [1]) | cell number (TDF [2]) | H1.0 immunofluorescence intensity (TDF [3]) | H1.0 immunofluorescence intensity (HCC1569 [4]) |
| --- | --- | --- | --- | --- |
| COC(C)(C)CCCC(C)CC=CC(C)=CC(=O)O (stereo unspecified) [Methoprene acid] | 104 | 91.9 | 98 (inactive) | 94.6 (inactive) |
| Cn1cc(C2=C(c3cn(CCCSC(=N)N)c4ccccc34)C(=O)NC2=O)c2ccccc21 | 53.9 | 21.3 | 113 (inactive) | 238 (active) |
| COc1cc2nc(N3CCN(C(=O)c4ccco4)CC3)nc(N)c2cc1OC.Cl [Prazosin.HCl] | 107 | 105 | 92 (inactive) | 95.8 (inactive) |
| CCOC(=O)C1OC1C(=O)NC(CC(C)C)C(=O)NCCC(C)C (stereo unspecified) | 100 | 93.4 | 101 (inactive) | 97.9 (inactive) |
| Nc1nc(=O)c2ncn(CCC(CO)CO)c2[nH]1 [Penciclovir] | 103 | 103 | 90.4 (inactive) | 117 (inactive) |
| COc1cc(Oc2ccnc3cc(OC)c(OC)cc23)ccc1NC(=O)NC(C)c1nccs1 (stereo unspecified) | 68.5 | 47 | 99.9 (inactive) | 124 (inactive) |
| N[C@@H](Cc1ccc(F)cc1)C(=O)O [p-Fluoro-L-phenylalanine] | 104 | 102 | 93.4 (inactive) | 106 (inactive) |
| CC(=O)OC1CC2(C)C(CC(O)C3C4(C)CCC(O)C(C)C4CCC32C)C1=C(CCC=C(C)C)C(=O)[O-].[Na+] (stereo unspecified) [Fusidic acid sodium] | 105 | 113 | 89.5 (inactive) | 83.5 (inactive) |
| COc1cc(OC)cc(-c2cc3cnc(N)nc3nc2NC(=O)NC(C)(C)C)c1 | 84.2 | 90.4 | 101 (inactive) | 139 (inactive) |
| CCCCc1nc(Cl)c(CO)n1Cc1ccc(-c2ccccc2-c2nnn[n-]2)cc1.[K+] [Losartan potassium] | 102 | 90.1 | 98.1 (inactive) | 102 (inactive) |
| O.O.O=c1c(O)c(-c2ccc(O)c(O)c2)oc2cc(O)cc(O)c12 [Quercetin dihydrate] | 88.6 | 98.7 | 90.2 (inactive) | 134 (inactive) |
| CCc1cccc2c3c([nH]c12)C(CC)(CC(=O)O)OCC3 (stereo unspecified) [Etodolac] | 98.6 | 101 | 97 (inactive) | 105 (inactive) |
| COc1ccc(Nc2nc(N)nc(CN3CCCCC3)n2)cc1 | 102 | 90.5 | 96.9 (inactive) | 94.5 (inactive) |
| NS(=O)(=O)c1cc(C(=O)O)c(NCc2ccco2)cc1Cl [Furosemide] | 101 ± 1.2 | 110 ± 1.9 | 91 (inactive) | 100 (inactive) |
| CC(C)c1cc(C(C)C)c(-c2csc(N(CCN(C)C)Cc3cccnc3)n2)c(C(C)C)c1 | 50.7 | 55.2 | 146 (active) | 146 (active) |
| CC12CCC(=O)C=C1CCC1C2C(=O)CC2(C)C1CCC2(O)C(=O)CO (stereo unspecified) [Cortisone] | 87.8 | 82 | 106 (inactive) | 97 (inactive) |
| CCN(CC)CCCCN1c2ccccc2Oc2ccc(Cl)cc21.Cl | 88.8 | 86.3 | 110 (inactive) | 159 (active) |
| CCCCOC(=O)NS(=O)(=O)c1sc(CC(C)C)cc1-c1ccc(Cn2c(CC)nc3c(C)cc(C)nc32)cc1 | 99.7 | 106 | 84.8 (inactive) | 100 (inactive) |
| O=c1cc(N2CCOCC2)oc2c1ccc1ccccc12 [DNA-PK Inhibitor II] | 98.1 | 97.4 | 92.5 (inactive) | 112 (inactive) |
| CC(C)CCCC(C)C1CCC2C3CCC4=CC(N=O)CCC4(C)C3CCC12C [(20S)-cholest-4-en-3-one oxime] | 99.4 | 110 | 90.2 (inactive) | 101 (inactive) |
| O=c1[nH]cc(F)c(=O)[nH]1 [5-Fluorouracil] | 81.345 ± 0.068 | 92.4 ± 4.8 | 97.7 (inactive) | 94.5 (inactive) |
| Cl.O[C@H](c1cc(C(F)(F)F)nc2c(C(F)(F)F)cccc12)[C@@H]1CCCCN1 | 52 | 56.7 | 131 (active) | 170 (active) |
| CCCC1CC(C(=O)NC(C(C)O)C2OC(SC)C(O)C(O)C2O)N(C)C1 (stereo unspecified) [Lincomycin] | 103 ± 1.5 | 113 ± 2.2 | 93.1 (inactive) | 93 (inactive) |
| CCN(CC)CCOc1ccc(C(=C(Cl)c2ccccc2)c2ccccc2)cc1 [Clomiphene] | 99.9 | 88.3 | 98 (inactive) | 116 (inactive) |
